Sampled rows, rich in hits. Any-hit rate of the full collection: about 10%.
NIH3T3 tox – Cytotoxic Profiling in NIH 3T3 Cell Line of Diverse Libraries Using Quantitative High-Throughput Screening. NIH 3T3 viability, CellTiter-Glo ATP luminescence, 48-72 h. Potency, µM (top dose mostly 96.7 µM), most hits filed as inhibitors. 94,000 compounds, 4.3% hits. AID 1345082, 2018; also: nearly all actives have a fitted effect of over 55% in size
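First NIH 3T3 cells are plated at 400 cells/well; next compound is pinned in; then plates incubate 48 or 72 hr at 37 °C; finally CellTiter-Glo is added and luminescence read after 10 min.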
HEK293 tox – Cytotoxic Profiling in HEK 293 Cell Line of Diverse Libraries Using Quantitative High-Throughput Screening | Potency, µM (highest dose often 115 µM), usual class: inhibitors | AID 1345083, 2018 | 94,000 compounds, 6.6% hits | HEK 293 viability, ATP luminescence (CellTiter-Glo), 48-72 h; also: nearly all actives have a fitted effect of over 60% in size
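Luminescence from cellular ATP, measured with CellTiter-Glo, indicates HEK 293 viability. Cells plated at 250 cells/well are treated with compound for 48 or 72 hr at 37 degree Celsius before reagent addition.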
FLuc inh – Firefly luciferase inhibition profiling of diverse chemical library using quantitative high-throughput screening. purified P. pyralis luciferase, luminescence, biochemical. Potency, µM (series often up to 115 µM), usual class: inhibitors. 76,000 compounds, 2.5% hits. AID 1347043, 2019; also: nearly all actives have a fitted effect of over 65% in size
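FLuc 10nM, D-luciferin 10uM, ATP 10uM, Mg acetate 10mM, Tris acetate pH 7.5, Tween/BSA; cpd qHTS; enzyme added last; CCD luminescence.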
GPT2 inh – Primary qHTS assay for inhibitors of Glutamate pyruvate transaminase 2 (GPT2) | Alanine aminotransferase 2 (Homo sapiens), Q8TD30 | Recombinant GPT2, coupled pyruvate oxidase/HRP Amplex Red fluorescence | Potency, µM (titrated, usually from 57.7 µM), usual class: inhibitors | 100,000 compounds, 0.25% hits | AID 1671188, 2021; also: nearly all actives have a fitted effect of over 60% in size
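Fluorescence read-out: pyruvate from GPT2 turnover coupled to pyruvate oxidase, HRP and Amplex Red (0.2mM ThPP, 0.2U/mL PO and HRP, 50uM Amplex final). Substrates 250uM a-KG, 2mM L-alanine; enzyme 10ng/uL; 30 min RT.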
hNpr1 antagonist – Natriuretic polypeptide receptor (hNpr1) antagonism - Primary qHTS | Atrial natriuretic peptide receptor 1 (Homo sapiens), P16066 | HEK293 hNpr1 GloSensor cGMP, ANP-stimulated luminescence | Potency, µM (top dose mostly 46.3 µM), hits mostly inhibitors | 76,000 compounds, 1.6% hits | AID 1347048, 2019; calls by dose curve; also: nearly all actives have a fitted effect of over 60% in size
Target sequence (P16066 whole entry, looked up): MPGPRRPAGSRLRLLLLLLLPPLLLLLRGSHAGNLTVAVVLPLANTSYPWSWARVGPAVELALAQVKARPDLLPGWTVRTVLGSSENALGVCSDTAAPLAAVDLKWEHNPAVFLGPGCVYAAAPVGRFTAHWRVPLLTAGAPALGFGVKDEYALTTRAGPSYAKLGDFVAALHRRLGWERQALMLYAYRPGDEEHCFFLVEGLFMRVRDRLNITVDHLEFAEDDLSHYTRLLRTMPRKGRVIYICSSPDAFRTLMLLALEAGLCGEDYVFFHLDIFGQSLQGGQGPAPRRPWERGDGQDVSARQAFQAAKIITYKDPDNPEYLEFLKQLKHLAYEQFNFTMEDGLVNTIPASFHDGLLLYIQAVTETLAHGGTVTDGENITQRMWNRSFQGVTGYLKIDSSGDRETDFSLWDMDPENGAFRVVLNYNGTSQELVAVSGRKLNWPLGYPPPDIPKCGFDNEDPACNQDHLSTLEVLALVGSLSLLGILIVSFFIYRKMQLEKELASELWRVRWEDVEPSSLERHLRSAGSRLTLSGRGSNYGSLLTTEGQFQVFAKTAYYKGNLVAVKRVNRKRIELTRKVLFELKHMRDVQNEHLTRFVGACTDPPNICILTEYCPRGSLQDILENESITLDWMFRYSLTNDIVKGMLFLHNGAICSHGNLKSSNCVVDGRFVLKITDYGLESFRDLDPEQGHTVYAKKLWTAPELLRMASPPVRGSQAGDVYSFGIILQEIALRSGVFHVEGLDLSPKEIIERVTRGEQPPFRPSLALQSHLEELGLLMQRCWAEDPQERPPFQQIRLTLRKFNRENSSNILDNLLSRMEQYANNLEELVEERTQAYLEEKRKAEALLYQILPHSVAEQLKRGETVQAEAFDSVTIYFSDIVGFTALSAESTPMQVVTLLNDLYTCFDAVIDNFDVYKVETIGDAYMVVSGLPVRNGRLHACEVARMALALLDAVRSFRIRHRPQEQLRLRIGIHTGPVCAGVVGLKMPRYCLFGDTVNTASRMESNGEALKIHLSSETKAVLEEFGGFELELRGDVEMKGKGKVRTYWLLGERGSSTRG
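HEK293 cells stably expressing human Npr1 and cGMP GloSensor pGS-40F, loaded 2 h with 2% GloSensor reagent, given compound 30 min at room temperature. Luminescence read before and 20 min after 0.1 nM hNppA.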
Hits are given with their value; i = inactive; ? = inconclusive; nt = not tested or not shown. Unless noted, calls follow the shape of the dose curve; as a rule, active = well fitted curve in the direction sought with a large enough effect; inconclusive = small, poorly fitted or top-dose-only effect, or another doubt; inactive = no such curve, though single readings can be large; an effect the other way counts as inactive or inconclusive.

SMILES | NIH3T3 tox | HEK293 tox | FLuc inh | GPT2 inh | hNpr1 antagonist
O=C([C@@H]1C[C@@H](O)[C@H](O)[C@@H]2NC(=S)N(c3ccc(Cl)cc3)[C@@H]21)N1CCCCC1 | i | i | 50.1µM | i | i
CC(=O)N1CCC2(CC1)CN(C(=O)Cc1c(C)noc1C)Cc1ccccc1O2 | i | i | nt | i | nt
COC(=O)C1=C(C)N(Cc2ccc(Br)cc2)C(=O)CC1c1ccccc1Cl (centres undefined) | ? | ? | i | i | i
COc1ccc(NC(=O)c2cnc3n[nH]c(-c4ccc(OC)cc4C)c3n2)cc1 | 45µM | ? | i | i | i
Cc1ccc(C2Cn3nnc(C(=O)N4CCC(C(=O)NC5CCCC5)CC4)c3CO2)cc1 (centres undefined) | i | i | 11µM | i | i
O=C(NCc1cccc(F)c1)C1CCN(C(=O)c2ncn3c2COC(c2ccc(F)cc2)C3)CC1 (centres undefined) | i | i | 31.6µM | i | i
CNC(=O)c1cc(C2CC2)nc2c1c(C1CCN([S+](=O)([O-])c3ccc(C)cc3)CC1)nn2C | ? | 50µM | nt | nt | nt
Cc1ccccc1CN1CC2(COCC1=O)CN(c1ccc(C(F)(F)F)cn1)C2 | ? | 89µM | i | ? | i
O=C(Nc1ccccc1)c1cnc2n1CCN(Cc1ccc3[nH]ccc3c1)CC2 | 89µM | 100µM | i | i | i
N#Cc1ccc(CN2CCC(c3nc4ccncc4[nH]3)C2)cc1 (centres undefined) | ? | ? | i | i | i
COc1ccc(NC(=O)N2Cc3[nH]cnc3C[C@H]2c2nc(-c3ccc(C(F)(F)F)cc3)no2)cc1 | ? | ? | ? | i | i
O=C(NCC1CCCCC1)c1nc2sccn2c1-c1cccnc1 | ? | i | nt | i | nt
CNC(=O)c1cc(C2CC2)nc2onc(C3CCCN(C(=O)N(C)C)C3)c12 (centres undefined) | ? | i | nt | nt | nt
COc1cc(CN2CCC(C)(NC(C)=O)CC2)cc(-c2ccc3[nH]ncc3c2)c1 | ? | ? | i | i | i
COc1cccc(NC(=O)CCC2CCN(C(=O)CN3C(=O)CNC3=O)CC2)c1 | i | i | i | ? | i
CCc1noc(-c2cccn3c(CNC(=O)c4ccc(Cl)cc4)nnc23)n1 | i | ? | i | i | i
CC1(C(=O)N2CCOc3c(O)cc(-c4cccc(Cl)c4)cc3C2)CCCO1 (centres undefined) | ? | 45µM | i | i | i
Cc1ccc(-c2cccc(CN3CCCC3C(=O)NCC(F)F)c2)cc1Cl (centres undefined) | ? | 40µM | nt | nt | nt
Cc1cc(-c2ccnc(-c3nnc(C)n3CCc3ccccc3)c2)ccn1 | 79µM | ? | i | i | i
C=CCN1CC2(CCC1=O)CCN(C(=O)[C@@H](O)c1ccccc1)CC2 | i | i | i | i | i
CN(Cc1cccnc1)C1CN(C(=O)c2cnn(C)c2)C1 | i | i | 28µM | i | i
COc1ccccc1-c1cccc(CN2CCCC(C(=O)NCc3ccccc3)C2)c1 (centres undefined) | ? | 11µM | nt | i | nt
O=C(Nc1ccc2c(c1)OCCO2)N1CCCC1Cc1noc(Cc2ccccc2)n1 (centres undefined) | ? | i | nt | i | nt
COc1cccc(-c2cccc(CN3CCCC3C(=O)NCc3cccc(F)c3)c2)c1 (centres undefined) | 35.5µM | ? | nt | i | nt
Cc1ccc(NC(=O)NCCc2ncc(C)n2CC2CC2)cc1C | ? | ? | i | i | i
SMILES | NIH3T3 tox | HEK293 tox | FLuc inh | GPT2 inh | hNpr1 antagonist
O=C(NCc1ccc(F)cc1)c1cc(-c2cccc(C(F)(F)F)c2)c2cccn2n1 | ? | 25µM | nt | i | nt
COC(=O)c1cccc(C(=O)N[C@H]2CO[C@H]3[C@@H]2OC[C@H]3OC(=O)Nc2ccc(Oc3ccccc3)cc2)c1 | i | 10µM | i | i | i
CC(=O)N(C)CCc1noc(C2CN(Cc3c(F)cccc3Cl)C2)n1 | ? | 39.8µM | i | i | i
COC1CN(c2cccc(F)c2)C12CCN(C(=O)CCCc1ccccc1)CC2 (centres undefined) | ? | ? | i | i | i
Oc1ccccc1-c1cc(-c2cccnc2)c2cncn2c1 | ? | 100µM | i | i | i
CCN(CC)Cc1cnc2c(C(=O)N(C)C3Cc4ccccc4C3)cnn2c1 | i | i | i | i | i
O=C(NCCN1CCN(c2cccc3ccc(O)cc23)CC1)c1ccc(F)cc1 | nt | nt | nt | i | nt
COCCCNC(=O)c1ccc2nnc(-c3cc(C(F)(F)F)cc(C(F)(F)F)c3)n2c1 | ? | ? | nt | i | nt
COc1cccc(-c2cn3c(n2)N(C(=O)C2CCC2)CCC3)c1 | i | ? | ? | i | i
CCN1C(=O)C2CC3(CCN(Cc4cccc(OC(F)(F)F)c4)CC3)CN2C1=O (centres undefined) | ? | 40µM | i | i | i
O=C(NCc1cc2n(n1)CCNC2)c1cc2c(s1)CCCCC2 | i | i | 31.6µM | i | i
O=C(Cc1c[nH]c2ncc(-c3ccncc3)cc12)N1CCOCC1 | ? | i | i | i | i
COc1cccc(C(=O)N2CCC(N3C[C@H](O)C[C@H]3C(=O)NCc3cccc(F)c3)CC2)c1 | i | ? | i | i | i
O=C(Cc1c[nH]c2ncc(-c3ccccc3F)cc12)NCc1cccnc1 | ? | ? | ? | i | i
Cn1ccc(C(=O)N[C@@H]2COCC[C@@H]2OCc2cscn2)cc1=O | i | i | i | i | i
COc1ccc(NC(=O)c2ccc(Cn3ccn4nc5c(c4c3=O)CCCC5)cc2)cc1OC | ? | ? | i | i | i
CN1CCCC2(Cc3ccccc3CN(C(=O)c3ccc(Cl)cc3)C2)C1 (centres undefined) | i | i | nt | i | nt
COCCN1Cc2ccc(NCc3ccccc3)nc2C(C)(C(=O)NCc2ccccc2)C1 (centres undefined) | 45µM | 50µM | i | i | i
Cc1nc(NC(=O)C2CC(=O)N(c3n[nH]c4cccc(F)c34)C2)sc1C (centres undefined) | i | ? | i | i | i
CC(=O)Nc1ccc(C2(C(=O)NCc3ccco3)CCC2)cc1 | i | i | i | ? | i
O=C1COc2ccc(-c3ccsc3)nc2CN1Cc1ccc(C(F)(F)F)cc1 | ? | ? | i | i | i
N#Cc1ccc(CN2CCCC3(C2)NC(=O)c2ccccc2O3)cc1 (centres undefined) | ? | 89µM | i | i | ?
COc1ccc2c(=O)n(CC(=O)N3CCCC(C#N)C3)ccc2c1OC (centres undefined) | i | i | i | i | i
O=C(Cc1cccs1)N1CC(Oc2ccccc2-c2nc(C3CC3)no2)C1 | i | ? | i | i | i
CC1(c2ccccc2)N(Cc2cccnc2)C(=O)OC12CCN(Cc1ccccc1O)CC2 (centres undefined) | i | ? | i | i | i
Cc1ccc(Cn2cc(-c3ccncc3)cc2C(=O)N(C)Cc2ccccc2)cc1 | ? | ? | i | i | i

Compound activity: PubChem BioAssay, National Center for Advancing Translational Sciences (NCATS)
